Screening data deposited in PubChem BioAssay by several laboratories.
KLK7 zymogen act: proKLK7 (human) activation, primary screen | hit rate 0.9% among 370,000 | activation, % at 7 µM | purified proKLK7, EDANS-DABCYL substrate fluorescence; 100% is mature enzyme control, 0% vehicle;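 active = activation above the mean of all tested compounds plus 3 SD, computed per campaign excluding outliers beyond control limits, cut at about 13% in these data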
Target sequence (P49862 whole entry, looked up): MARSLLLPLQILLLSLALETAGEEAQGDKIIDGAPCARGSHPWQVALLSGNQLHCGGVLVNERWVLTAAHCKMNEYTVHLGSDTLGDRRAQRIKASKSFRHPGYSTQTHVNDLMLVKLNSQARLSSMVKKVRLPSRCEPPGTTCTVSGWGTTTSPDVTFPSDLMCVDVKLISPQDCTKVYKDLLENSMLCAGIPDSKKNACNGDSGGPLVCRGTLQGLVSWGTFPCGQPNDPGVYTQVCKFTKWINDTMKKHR
FGF22 binding: FGF22 (human) thermal shift binding. activity (Tm shift, normalised), % at 9.99 µM. hit rate 1.5% among 340,000. recombinant FGF22 thermal shift, SYPRO orange fluorescence; percent of sucrose octasulfate shift, DMSO zero. Q9HCT0;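 active = mean Tm shift, scaled 0 neutral to 100 positive control, at about 1.3% or above, every replicate too, limit read from the data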
Target sequence (Q9HCT0 whole entry, looked up): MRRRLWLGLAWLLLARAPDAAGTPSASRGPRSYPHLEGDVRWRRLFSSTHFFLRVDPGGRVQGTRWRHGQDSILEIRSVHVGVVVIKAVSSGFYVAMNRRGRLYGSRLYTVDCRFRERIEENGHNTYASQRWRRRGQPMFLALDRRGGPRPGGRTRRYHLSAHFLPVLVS
ADAM10 inh: ADAM10 inhibition, QFRET primary screen. inhibition, % at 7 µM. hit rate 0.62% among 370,000. recombinant ADAM10, EDANS/DABCYL FRET peptide cleavage, 3 h;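 active = inhibition above a per-campaign cutoff equal to the mean of compounds falling between control-based bounds plus 3 SD, cut at about 20% in these data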;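 also: 0% = DMSO wells while the 100% control is not disclosed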
Ecoli rRNA inh: inhibits bacterial ribosomal RNA function over humanized ribosomes; GFP signal change (wild-type ribosome), % (test concentration not listed); AID 720706; E. coli WT GFP vs humanized-ribosome RFP mutants, fluorescence, 24 h; hits give low values; DMSO median 0, no signal -100; hit rate 1.6% among 350,000;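 active = significant combined selectivity score with lowered wild-type GFP, culture density cut under 30%, mutant RFP and density less affected; inactive = any of these conditions unmet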
ADAM17 inh: inhibitors of human ADAM17 | P78536 | recombinant ADAM17, EDANS/DABCYL FRET peptide cleavage | inhibition, % at 6.95 µM | hit rate 0.83% among 370,000 | AID 720648;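 active = inhibition above the mean of compounds lying between control limits plus 3 SD, set per campaign, cut at about 8.5% in these data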;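 also: 0% = DMSO-only wells as the low control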
ADAM10 confirm: confirmation of inhibitors of human ADAM10. shares compounds with ADAM10 inh. ADAM10 QFRET peptide cleavage, EDANS fluorescence. inhibition, % at 6.95 µM. hit rate 1% among 2,100;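 active = inhibition above about 20% chosen separately for each screening run, limit read from the data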;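 also: 0% = DMSO wells and 100% = marimastat wells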
ADAM17 counter: counter-screen for ADAM10 exosite inhibitors: inhibitors of human ADAM17; shares compounds with ADAM10 inh; ADAM17 QFRET peptide cleavage, EDANS fluorescence; inhibition, % at 6.95 µM; hit rate 0.5% among 2,100;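 active = mean triplicate inhibition above the solvent-only control wells' mean plus 3 SD, cut at about 12% in these data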;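 also: 0% = DMSO wells and 100% = marimastat wells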
ADAM10 ctr: counter-screen for ADAM17 exosite inhibitors: inhibitors of human ADAM10 | shares compounds with ADAM17 inh | recombinant ADAM10, EDANS/DABCYL FRET peptide cleavage, 3 h | inhibition, % at 6.95 µM | hit rate 47% among 2,900;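 active = mean inhibition over the triplicate runs exceeds the activity threshold set in the earlier primary screen, cut at about 20% in these data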;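 also: 0% = DMSO wells and 100% = marimastat wells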
ADAM17 confirm: confirmation of inhibitors of human ADAM17; hit rate 65% among 2,900; shares compounds with ADAM17 inh; inhibition, % at 6.95 µM; recombinant ADAM17, EDANS/DABCYL QFRET peptide cleavage;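 active = mean inhibition across replicates above the hit cutoff set in the primary screen, cut at about 8.5% in these data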;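 also: 0% = DMSO wells and 100% = marimastat wells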
An asterisk follows results filed as active; i = inactive; · = not tested or not shown. Compounds with a hit are over-represented: about 3.8% of the library has one in this group of screens.

SMILES	KLK7 zymogen act	FGF22 binding	ADAM10 inh	Ecoli rRNA inh	ADAM17 inh	ADAM10 confirm	ADAM17 counter	ADAM10 ctr	ADAM17 confirm
COC(=O)C(Nc1ccccc1Cl)(c1cc(C)c(O)c(C)c1)C(F)(F)F (centres undefined)	0	·	30*	·	13*	9	4	41*	20*
C[C@@H](NC(=O)C[C@@H]1C=C[C@H](NC(=O)Cc2ccccn2)[C@@H](CO)O1)c1ccccc1	·	0	·	1	·	·	·	·	·
C[C@H](CO)N1C[C@H](C)[C@@H](CN(C)C(=O)c2ccncc2)Oc2ncc(C#CC3CCCC3)cc2C1=O	·	·	·	2	·	·	·	·	·
CCCCC[C@@H](C)N1C[C@H](COCc2ccccc2)Oc2cc(N3CCC[C@@H]3CO)ccc2S1(=O)=O	0	1	21*	1	8.7*	7	2	18	10*
Cc1cc(C(=O)OC(C(=O)Nc2cccc(C(F)(F)F)c2)c2ccccc2)c(C)o1 (centres undefined)	1	·	30*	·	16*	7	3	38*	24*
COc1cccc(CNC(=O)C[C@@H]2CC[C@@H]3[C@@H](COc4ccc(NC(C)=O)cc4C(=O)N3C)O2)c1	·	0	·	3	·	·	·	·	·
CC(C)C[C@H](NC(=O)c1nc[nH]c1C(=O)NC1CCN(C(=O)OC(C)(C)C)CC1)C(=O)OC(C)(C)C	1	0	24*	5	9.4*	3	0	32*	16*
CCOC(=O)c1ccc(NC(=S)NCCc2ccccc2)cc1	0	·	46*	·	11*	1	0	21*	11*
CCc1nc2ccc(C(=O)Nc3cccc(NS(C)(=O)=O)c3)cn2c1N(CC)Cc1cccc(Br)c1	0	1	36*	·	15*	9	3	23*	13*
COc1ccc2cc3cc(C(=O)NCCC(C)C)oc3nc2c1	-15	0	i	10	-380	·	·	·	·
Cc1ccc(NC(=O)COC(=O)C2(c3ccc(Cl)cc3)CCCC2)cc1	0	0	32*	·	11*	9	4	31*	14*
NC(=O)COC(=O)c1ccc(Cl)c(S(=O)(=O)N(Cc2ccccc2)c2ccc(Cl)cc2)c1	0	42	26*	-43	10*	8	2	24*	14*
Cc1ccc(NC(=O)c2c(C(F)(F)F)nn(C)c2SCc2cccc(C(F)(F)F)c2)cc1C	0	·	37*	·	14*	7	2	45*	25*
COCOCCn1cc(CN2CCS(=O)(=O)N(Cc3ccc(-c4ccc(Cl)c(Cl)c4)cc3)C(C(C)C)C2=O)nn1 (centres undefined)	0	0	27*	6	9.1*	8	3	28*	20*
Cc1ccc(C(=O)OCc2ccc3c(c2)OCO3)cc1S(=O)(=O)N1CCCCC1	0	·	21*	·	13*	4	1	15	9.4*
C=CCC1(O)C(=O)N2C(=C1C(=O)OCC)c1ccc3ccccc3c1CC2(C)C (centres undefined)	0	·	1	·	-3	·	·	·	·
CC(C)C[C@H](NC(=O)c1nc[nH]c1C(=O)N1CCN(C(=O)OC(C)(C)C)CC1)C(=O)OCc1ccccc1	0	-1	25*	0	9.9*	2	1	27*	11*
CCCNC(=O)[C@H]1[C@H](CO)[C@H]2Cn3c(ccc(-c4ccccc4OC)c3=O)[C@H]2N1CC	·	0	·	1	·	·	·	·	·
COc1ccc(S(=O)(=O)Nc2ccc3c(c2)CC(=O)N([C@@H](C)CO)C[C@@H](C)[C@H](CN(C)CC2CCCCC2)O3)cc1	·	0	·	0	·	·	·	·	·
COc1ccc(/C=C(/CC(=O)Nc2ccccc2)c2nc3ccccc3s2)cc1	0	0	-14	-2	-5	·	·	·	·
CCOC(=O)c1nc(Nc2ccc(N3CCOCC3)cc2)c2ccccc2n1	0	0	1	-1	1	·	·	·	·
CCCCCCCOc1ccc(C2(C)NC(=O)NC2=O)cc1 (centres undefined)	0	0	21*	-1	5	0	1	·	·
O=C1CC(=C(c2ccccc2)c2ccccc2)C(=O)N1CCCCN1CCN(c2cccc(Cl)c2)CC1	0	·	32*	·	12*	5	1	4	8
Cc1ccc(S(=O)(=O)N2CCOCC2)cc1NC(=O)COC(=O)CSc1ccc(Br)cc1C	1	·	21*	·	13*	0	0	20*	11*
O=C(COc1ccc(Cl)cc1)N1CCN(c2ccc([N+](=O)[O-])c(N3CCCCC3)c2)CC1	0	0	20*	-9	8.9*	5	2	25*	13*
SMILES	KLK7 zymogen act	FGF22 binding	ADAM10 inh	Ecoli rRNA inh	ADAM17 inh	ADAM10 confirm	ADAM17 counter	ADAM10 ctr	ADAM17 confirm
CCOC(=O)C1=CN(Cc2cccc(F)c2)S(=O)(=O)NC1CCc1ccccc1 (centres undefined)	0	0	21*	-4	12*	9	3	51*	20*
COCCN1CCN(Cc2cn(C)nc2-c2ccc(Oc3ccccc3)cc2)CC1	0	0	0	0	0	·	·	·	·
FC(F)(F)c1cccc(NC(=S)NNC(=S)NCc2ccccc2)c1	1	·	20*	·	12*	6	3	31*	19*
COc1ccccc1CNC(=O)C[C@H]1CC[C@@H](NC(C)=O)[C@@H](CO)O1	·	0	·	-4	·	·	·	·	·
CCNC(=O)C[C@@H]1CC[C@@H]2[C@@H](COc3ccc(NC(=O)C4CCOCC4)cc3C(=O)N2C)O1	·	0	·	1	·	·	·	·	·
O=C(COC(=O)Cc1c[nH]c2ccccc12)Nc1cccc(Br)c1	1	0	26*	·	11*	4	1	7	8.9*
CC(O)[C@H]1CNCCN1CC1(c2ccccc2)CC1 (some centres undefined)	0	0	20*	6	11*	2	0	-5	1
CC(C)Oc1cccc(C(=O)C2CCCN(Cc3cnn(C(C)C)c3)C2)c1 (centres undefined)	3	0	-16	12	-7	·	·	·	·
O=C(Nc1ccc2c3c(cccc13)CC2)c1ccco1	0	·	-8	·	-3	·	·	·	·
